Structures are written as SMILES. In all, about 47,000 compounds went through this assay and about 1,400 (3%) were called active. Rule as the data show it: active = inhibition above about 30%; inactive = the rest. The full list was thinned out, with actives kept by preference.

This is an account of results in PubChem BioAssay AID1645857 (Buhrlage Lab, Dana-Farber Cancer Institute and Novartis …, 2021).

The target of this assay is Ubiquitin carboxyl-terminal hydrolase 28 (Homo sapiens) (UniProt Q96RU2). In words: blocks human USP28 ubiquitin-rhodamine cleavage (AID 1645857). The settings on record: purified USP28, Ub-rhodamine cleavage fluorescence, 30 min; at 25 µM; stronger effect = higher value.
Sequence of Ubiquitin carboxyl-terminal hydrolase 28 (Homo sapiens) (Q96RU2 whole entry, looked up): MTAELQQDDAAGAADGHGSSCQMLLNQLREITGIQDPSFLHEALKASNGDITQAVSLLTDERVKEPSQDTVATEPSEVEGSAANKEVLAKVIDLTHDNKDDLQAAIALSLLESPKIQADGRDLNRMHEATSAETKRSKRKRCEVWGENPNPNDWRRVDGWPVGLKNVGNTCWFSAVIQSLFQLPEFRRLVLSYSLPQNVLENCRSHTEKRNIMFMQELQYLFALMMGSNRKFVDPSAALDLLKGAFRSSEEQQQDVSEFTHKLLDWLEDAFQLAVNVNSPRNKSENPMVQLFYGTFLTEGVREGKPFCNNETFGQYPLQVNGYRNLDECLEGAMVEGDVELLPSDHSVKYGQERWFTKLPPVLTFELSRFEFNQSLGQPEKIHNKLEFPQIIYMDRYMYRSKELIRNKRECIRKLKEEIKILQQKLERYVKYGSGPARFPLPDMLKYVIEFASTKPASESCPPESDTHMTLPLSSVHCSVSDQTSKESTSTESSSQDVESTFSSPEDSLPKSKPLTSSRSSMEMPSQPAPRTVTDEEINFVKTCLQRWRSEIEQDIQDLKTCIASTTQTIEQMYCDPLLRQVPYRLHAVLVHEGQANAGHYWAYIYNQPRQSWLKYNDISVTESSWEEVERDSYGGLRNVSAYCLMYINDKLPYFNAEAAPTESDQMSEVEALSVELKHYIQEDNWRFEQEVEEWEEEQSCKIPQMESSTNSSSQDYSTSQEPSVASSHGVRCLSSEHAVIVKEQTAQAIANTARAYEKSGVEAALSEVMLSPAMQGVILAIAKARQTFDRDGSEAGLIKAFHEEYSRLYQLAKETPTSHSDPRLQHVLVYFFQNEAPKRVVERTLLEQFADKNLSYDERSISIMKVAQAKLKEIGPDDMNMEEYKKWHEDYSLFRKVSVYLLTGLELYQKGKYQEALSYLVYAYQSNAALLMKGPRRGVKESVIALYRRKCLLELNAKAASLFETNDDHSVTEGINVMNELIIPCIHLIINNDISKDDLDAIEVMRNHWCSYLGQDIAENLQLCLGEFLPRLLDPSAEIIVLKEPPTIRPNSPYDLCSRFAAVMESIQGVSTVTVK
Regarding `Clc1ccc(C[n+]2cc(-c3ccc(Cl)cc3)n3c2CCC3)cc1`, the inhibition (as a rule, the change of the read-out against control, counted positive when it falls) was 54.6% (active).
The result for `CN1CCc2onc(-c3cccc(CN)c3)c2C1=O` reads 11.5% (inactive); that for `CN(C)CCCNC(=O)/C=C/c1ccc(OCc2c(F)cccc2Cl)cc1`, 34.5% (active).
In the case of `COC(=O)c1ccc(C(=O)NCC2(O)CCc3ccccc32)cc1` (stereo not given), the inhibition is 6.5% (inactive).
As to `CNc1nc2c(c(=O)n1C)CN(C(=O)Nc1ccccc1Oc1ccccc1)CC2`, the inhibition was 14.2% (inactive).
For `O=C(Cn1cnc2ccccc21)N1CCCc2ccccc21` the value was 15.3% (inactive); for `Cc1ccc(NC(=O)C2CCN(S(=O)(=O)c3cnc[nH]3)CC2)cc1Cl`, 39% (active).
For `COc1cccc(-c2noc(CN3CCCC3c3cc(OC)ccc3OC)n2)c1` (stereo not given) the value was -19.5% (inactive); for `NCCCC(=O)N1CCC2(CC1)C(=O)NCN2C(=O)Cc1ccccc1`, -0.0141% (inactive).
For `CCOc1ccc2[nH]c3c(=O)n(Cc4cccnc4)cnc3c2c1` the value was 13.7% (inactive); for `Cn1cc(-c2nc(C(=O)Nc3ccc(F)cc3)cs2)c2cccnc21`, 21.1% (inactive).
Regarding `CC(C)(C)C(=O)OCc1noc(-c2ccccc2)n1`, the inhibition was 7.9% (inactive).
As to `O=C(Nc1nnc(-c2cccc([N+](=O)[O-])c2)o1)C1CCN(S(=O)(=O)c2ccc3c(c2)CCC3)CC1`, the inhibition was 46.2% (active).
Regarding `CCCCCCCCCCC(C)C1CC(=O)NC(C(C)O)C(=O)NC(C)C(=O)NC(C)C(=O)NC(CCC(N)=O)C(=O)NC(Cc2ccc(O)cc2)C(=O)NC(C(C)CC)C(=O)O1` (stereo not given), the inhibition was -4.03% (inactive).
The result for `COc1ccccc1Nc1ncnc2oc(C)c(C)c12` reads -18.5% (inactive); that for `CC(=O)c1ccc(NC(=O)CCCn2nc([N+](=O)[O-])cc2C)cc1`, 9.41% (inactive).
For `Cc1ccc(NC(=O)CSc2nnc(-c3cnccn3)n2Cc2ccco2)cc1C` the value was -1.17% (inactive); for `O=C(COc1ccc2ccccc2c1)NCc1nnnn1-c1ccc(Cl)cc1`, 30.4% (active); for `CCCN(CCC)CCNS(=O)(=O)c1ccc2c(c1)NC(=O)CCS2`, -7.06% (inactive).
The result for `COc1ccccc1NC(=O)Nc1ccc(CCc2nc3ccccc3[nH]2)cc1` reads -8.19% (inactive); that for `CSc1nc2c(c(Nc3ccc(C(C)=O)cc3)n1)CCC2`, 53.2% (active).
With `CC1CCN(c2ccc(C(=O)NCc3ccc(F)cc3)cc2[N+](=O)[O-])CC1`, the inhibition is 0.654% (inactive).
The result for `O[C@@H]1C[C@H]2CN(Cc3ccc(F)cc3)[C@H](Cc3ccccc3)CN2C1` reads 2.96% (inactive); that for `CC1CCN(c2nc(F)c3c(c2F)S(=O)(=O)CCN3Cc2cccnc2)CC1`, -20.5% (inactive); that for `CCc1nc2ccc(C(=O)Nc3nc(-c4ccc5c(c4)CCN5C(=O)c4ccc(C)cc4)c(C)s3)cc2nc1CC`, -7.6% (inactive).
The result for `CC1CCc2c(cnc3c(C(=O)NCc4cccnc4)cnn23)C1` (stereo not given) reads -1.11% (inactive).
The result for `Fc1ccc(CN=C2C(c3ccc4c(c3)OCCO4)=Nc3ncnn32)cc1` reads 9.04% (inactive); that for `CN1CCN(S(=O)(=O)c2cccc(C(=O)Nc3cccc(S(N)(=O)=O)c3)c2)CC1`, 0.55% (inactive).
Turning to `N#Cc1ccc(C(=O)N2CCC(c3nc(-c4ccccc4)no3)CC2)cc1`, the inhibition is 3.9% (inactive).
The result for `O=C(COc1ccccc1)N1CCc2[nH]nc(-c3ccccc3)c2C1` reads 5.14% (inactive).
The result for `CCOC(=O)c1cc2c(ccn2C)n1CC(=O)Nc1ccc2c(c1)OCCO2` reads -34.6% (inactive); that for `Cc1ccc(C)c(CSC2=NCCN2C(=O)c2ccco2)c1`, 70.4% (active); that for `CC1CCN(S(=O)(=O)N2CCCC(C(=O)NC3CCN(Cc4ccccc4)CC3)C2)CC1` (stereo not given), -8.49% (inactive).
Take `CC(C)(C)c1nn(-c2ccccc2)c2[nH]c(=O)c(CNCCc3ccccc3)cc12`: the inhibition was 20.3% (inactive).
On to `COc1ccc(NC(=O)CCC(=O)c2ccc3c(c2)OCCO3)cc1S(=O)(=O)Nc1ccc(Cl)cc1`, for which the inhibition was 16.3% (inactive).
The result for `CCN(C(=O)CSc1nnc(-c2ccoc2C)o1)c1ccccc1` reads 6.53% (inactive).
The result for `CNc1cccc(C2CN(C(=O)c3cnn4cccnc34)CCO2)n1` (stereo not given) reads -3.02% (inactive); that for `COC(=O)COc1cccc2c(=O)n(CC(=O)N3CCc4ccccc43)ccc12`, 36% (active); that for `N#Cc1ccccc1Cn1c(=O)n(CCCC(=O)NCc2ccc(F)cc2)c(=O)c2ccccc21`, 8.1% (inactive).
The result for `CCc1nc(SCC(=O)Nc2cccc3ccccc23)c2oc3ccccc3c2n1` reads 2.85% (inactive); that for `CCOC(=O)c1cnn(-c2ccc(C(=O)Nc3ccc(C(C)=O)cc3)cn2)c1N`, -5.3% (inactive); that for `CCOc1ccccc1C1c2[nH]c3ccccc3c2C[C@H]2C(=O)N(CCCc3ccccc3)CC(=O)N12` (stereo not given in full), -32.1% (inactive).
Take `COc1ccc(CCNC(=O)CSc2cn(CCNC(=O)c3ccccc3C)c3ccccc23)cc1OC`: the inhibition is 13.1% (inactive).
For the compound `O=C1COc2ccccc2N1Cc1noc(-c2ccccc2)n1`, the inhibition was 72.3% (active).
The result for `COc1cccc(-c2cc(C(=O)N3CCN(c4ccc(N5CCOCC5)nn4)CC3)[nH]n2)c1` reads 69.8% (active).
The result for `Cc1cc(C(=O)CSc2nnc(-c3ccc(F)cc3)n2C)c(C)n1C` reads -21.9% (inactive); that for `CCCOc1ccc(NC(=O)c2ccc(Br)cc2)c2cccnc12`, -10.2% (inactive).
For `Cc1cccc(NC(=O)c2cnn3c2NC2=C(C(=O)CCC2)C3c2ccccc2)c1` (stereo not given) the value was -27.3% (inactive); for `COc1ccc(S(=O)(=O)c2cnc3cc(OC)c(OC)cc3c2N2CCOCC2)cc1`, 3.3% (inactive).
For `O=C(N[C@@H](Cc1ccccc1)C(=O)N1CCc2ccccc2C1)c1cccnc1`, the inhibition was 5.48% (inactive).
For `COc1ccccc1CNC(=O)c1nc(N2CCSCC2)c2cn(C)nc2n1` the value was 32.8% (active); for `O=C(COc1ccccc1)Nc1cnc(-c2cccc(Cl)c2)nc1`, 0.526% (inactive).
For the compound `Cc1cc(C)n2c(SCC(=O)Nc3cc(C(C)(C)C)nn3-c3ccccc3)nnc2n1`, the inhibition is 6.69% (inactive).
On to `O=CNC1CC2(CCCCC2)Oc2ccccc21` (stereo not given), for which the inhibition is -1.81% (inactive).
The result for `CN1CC(=O)N(C2CCCNC2)Cc2c(NC3CCc4ccccc43)ncnc21` (stereo not given) reads 90.6% (active); that for `CCOc1cccc(C(=O)N2CCC(c3nc4ccccc4o3)CC2)c1`, -7.65% (inactive).
The result for `CC(=O)Nc1cccnc1-c1ccc(C(=O)Nc2ccc(C)c(C)c2)cc1` reads 37.1% (active); that for `Fc1cccc(Nc2nc(-c3ccncc3)nc3c2CCC3)c1`, 5.32% (inactive).
For `O=C(c1ccccc1)N1CCC2(CC1)OCCCO2` the value was 4.41% (inactive); for `CC(C)=CCc1cc(O)ccc1O`, -0.0939% (inactive).
On to `O=C(Nc1ccc2c(c1)OCO2)c1sc2cc(Cl)ccc2c1Cl`, for which the inhibition is -10.3% (inactive).
For `O=S(=O)(Nc1ccc(Cc2ccncc2)cc1)c1ccc2c(c1)OCCO2` the value was 9.83% (inactive).
The result for `CC(NS(=O)(=O)c1ccc2c(c1)SCC(=O)N2)c1ccccc1` (stereo not given) reads 13% (inactive); that for `COc1cc(O)sc1C=Nc1ccc(Oc2ccccc2)cc1`, 40.7% (active); that for `c1ccc(-c2csc3ncnc(NC4CCCc5ccccc54)c23)cc1` (stereo not given), -4.83% (inactive).
The result for `CN(C)c1cccc(NC(=O)N2CC[C@@H]3[C@H]2C(=O)N(C)[C@@H](Cc2ccccc2)C(=O)N3C)c1` reads -0.0135% (inactive).
Turning to `CCCCn1c(=O)c(CCC(=O)OCC(=O)Nc2ccc(C)c(Cl)c2)nc2ccccc21`, the inhibition is -33.9% (inactive).
For `O=c1c2c(ncn2C2CCCC2)n(Cc2ccccc2)c(=O)n1Cc1ccccc1` the value was 6.37% (inactive).
With `O=C(NCc1cccnc1)C1CCN(c2cnc(N3CCCCCC3)nc2)CC1`, the inhibition is 60.9% (active).
The result for `CCOc1ccc2nc3sc(C(=O)N4CCCC4)c(N)c3cc2c1` reads -2.52% (inactive); that for `COc1ccc(NS(=O)(=O)c2cc(NC(=O)/C=C/c3cccc(OC)c3)ccc2OC)cc1`, 19.1% (inactive); that for `Cc1ccc(Nc2nc(O)c(CC(=O)Nc3ccc(C(C)C)cc3)s2)cc1C`, -1.13% (inactive).
For `O=C(c1ccc[nH]1)N1CCCn2c(nc(Cn3ccnc3)cc2=O)C1` the value was 12.3% (inactive); for `CCN1CCC2(CC1)OC(=O)C(C)=C2C(=O)NCc1ccccc1OC`, -9.74% (inactive).
For `CCCCOc1ccc(C(=O)Nc2ccc3c(c2)CCC(=O)N3CCC)cc1` the value was 84.6% (active); for `CCN1C[C@H]2C3(CCN(S(=O)(=O)c4ccccc4)CC3)CC[C@@]2(C(=O)NC)C1`, 0.022% (inactive).
Regarding `Cn1ccc(NC(=O)CN2[C@H](Cc3ccccc3)C[C@]3(C)NC(=O)CCC[C@H]23)n1`, the inhibition was -3.27% (inactive).
For `CCCCCCSc1ncnc2c1sc1nc(-c3ccccc3)c3c(c12)CC(C)(C)OC3`, the inhibition was -0.572% (inactive).
The result for `COCCn1ccc(-c2cc(C(=O)N3CCCN(C)CC3)c3ccccn23)n1` reads -61% (inactive); that for `CC(CCc1ccccc1)NCc1c(C(=O)O)n(Cc2ccccc2F)c2ccccc12` (stereo not given), 23% (inactive).
For `Cc1ccc(Cn2c(C(=O)O)c(CNC(C)CCc3ccccc3)c3ccccc32)cc1` (stereo not given) the value was 32.3% (active); for `CCC(=O)Nc1ccccc1SCC(=O)N1c2ccccc2CC1C` (stereo not given), 10.9% (inactive); for `COc1ccccc1-c1ccc2nnc(SCC(=O)Nc3ccc4c(c3)OCCO4)n2n1`, 3.38% (inactive).
The result for `Nn1c(SCC(=O)Nc2ccccc2F)nnc1-c1n[nH]c2c1CCC2` reads -7.92% (inactive); that for `COc1ccc(NC(=O)c2sc(N3CCOCC3)nc2-c2ccccc2)c(OC)c1`, 15.1% (inactive).
Regarding `CCn1c(SCc2cccc(C)c2)nnc1-c1cnccn1`, the inhibition is 58.5% (active).
For `COc1ccc(C(=O)N2CCc3cc4ccccc4nc32)cc1OC` the value was -5.16% (inactive).
For the compound `COC(=O)c1ccc(C2c3[nH]c4ccccc4c3C[C@H]3C(=O)N(CC4CCCO4)CC(=O)N23)cc1` (stereo not given in full), the inhibition is -2.7% (inactive).
For `CC(C)Cc1nc2sc3c(NCc4ccco4)ncnc3c2c2c1CCC2` the value was 21.3% (inactive); for `O=C(NCCc1ccccc1)c1ccc2c(=O)nc3c(-c4ccccc4F)n[nH]n3c2c1`, -8.97% (inactive).
